According to the antibiotic and cytotoxicity screens of Wong et al. (2023):
The whole screen tested about 39,000 compounds, of which about 3,300 (8.5%) were called active. The full list was thinned out, with actives kept by preference.

test system: HepG2; experiment: cytotoxicity call (relative viability < 0.9); conditions: 10 µM

SMILES | cytotoxicity call
C=CC[C@@H](CC(=O)N(CCO)Cc1ccccc1)C(=O)N[C@@H](COC(=O)[C@H](CC=C)CC(=O)OC(C)(C)C)Cc1c[nH]c2ccccc12 | inactive
COc1c(O)cc2c(c1O)C1OC(CO)C(O)C(O)C1OC2=O (stereo not drawn) | inactive
COc1ccc(NC(=O)N(C)C[C@H]2OCCCC[C@@H](C)Oc3ccc(NS(=O)(=O)c4ccc(C)cc4)cc3C(=O)N([C@@H](C)CO)C[C@@H]2C)cc1 | inactive
C[C@H]1CN([C@@H](C)CO)C(=O)c2cc(NS(=O)(=O)c3ccc(Cl)cc3)ccc2O[C@@H]1CN(C)Cc1ccc(Oc2ccccc2)cc1 | active
C[C@H](CO)N1C[C@H](C)[C@@H](CN(C)S(=O)(=O)c2ccc(Cl)cc2)OCCCC[C@H](C)Oc2ccc(NC(=O)NC3CCCCC3)cc2C1=O | active
C[C@@H]1CN([C@H](C)CO)C(=O)c2ccccc2-c2ccccc2CO[C@@H]1CN(C)C(=O)Nc1ccccc1C(F)(F)F | inactive
Cc1ccc(S(=O)(=O)N2C[C@@H](O)COC[C@H]3O[C@H](CC(=O)NCc4ccccc4Cl)CC[C@@H]32)cc1 | inactive
COC(=O)[C@H](Cc1ccc(-n2cc(-c3ccc(C(=O)NO)s3)nn2)cc1)N1CC2=C[C@H]([C@@H](O)Cc3ccccc3)n3c(=O)n(C)c(=O)n3[C@@H]2[C@@H](C2CC2)O1 | inactive
C[C@H](CO)N1C[C@H](C)[C@@H](CN(C)Cc2ccc(-c3ccccc3)cc2)Oc2c(NC(=O)C3CCOCC3)cccc2C1=O | inactive
COc1cc2c(Oc3ccc(NC(=O)C4(C(=O)Nc5ccc(F)cc5)CC4)cc3F)ccnc2cc1OCCCN1CCOCC1 | active
O=C(Cc1ccccn1)NCC[C@@H]1CC[C@H](NC(=O)CN2CCOCC2)[C@@H](CO)O1 | inactive
C[C@@H]1CCCCO[C@H](CN(C)S(=O)(=O)c2cn(C)cn2)[C@@H](C)CN([C@@H](C)CO)C(=O)c2cc(NS(=O)(=O)c3cccs3)ccc2O1 | inactive
C[C@H](CO)N1C[C@H](C)[C@@H](CN(C)Cc2ccc(C(F)(F)F)cc2)OCCCC[C@H](C)Oc2ccc(NC(=O)NC3CCCCC3)cc2C1=O | active
C[C@@H]1CCCCO[C@H](CN(C)C(=O)Nc2cccc3ccccc23)[C@H](C)CN([C@@H](C)CO)C(=O)c2cc(NC(=O)C3CCCCC3)ccc2O1 | inactive
C[C@@H]1CN([C@H](C)CO)C(=O)Cc2cc(NC(=O)Nc3cccc4ccccc34)ccc2O[C@H]1CN(C)C(=O)Nc1ccc(C(F)(F)F)cc1 | inactive
C[C@@H]1CN([C@H](C)CO)C(=O)Cc2cc(NC(=O)C3CC3)ccc2O[C@@H]1CN(C)S(=O)(=O)c1ccc(Cl)cc1 | inactive
C[n+]1cccc(C(=O)O)c1 | inactive
